The Inhibition is the relative decrease from the control value, in per cent. Lower therefore signals a response near the control.

Structures are written as SMILES.

Common to all, as to format: functional
For assay [1], the system named is Plasmodium falciparum. Kind of assay: GSK_TCMDC: Inhibition of Plasmodium falciparum 3D7 in whole red blood cells, using parasite LDH activity as an index of growth. Test compounds present at 2uM.
Assay [2] relates to Plasmodium falciparum. The experiment in a line: GSK_TCMDC: Inhibition of Plasmodium falciparum Dd2 in whole red blood cells, using parasite LDH activity as an index of growth. Test compounds present at 2uM.
A further assay has as its system HepG2. Kind of assay: GSK_TCMDC: Percent inhibition of human HepG2 cell line. Test compounds present at 10uM.

For the compound `CC(C)(C)c1ccc(NC(=O)c2ccc(CN3CCCN(Cc4cccc(O)c4)CC3)cc2)cc1.O=C(O)C(F)(F)F`, the Inhibition in the assay on Plasmodium falciparum [1] was 100%; with Plasmodium falciparum [2], 62%; in the assay on HepG2 it was 54%.

Take `Cc1ccccc1CNc1noc(-c2c(-c3ccccc3)noc2C)n1`: the Inhibition in the assay on Plasmodium falciparum [1] is 94%; in the assay with Plasmodium falciparum [2] it was 70%; in the assay with HepG2 it was 0%.

For `COc1ccc(C2=[N+]([O-])c3ccccc3C2=O)cc1`, the Inhibition in the assay on Plasmodium falciparum [1] is reported as 93%; in the assay with Plasmodium falciparum [2], 61%; with HepG2, 2%.

Regarding `CCOC(=O)c1c(C)n(-c2ccccc2)c2ccc(O)cc12`, the Inhibition in the assay on Plasmodium falciparum [1] stood at 100%; with Plasmodium falciparum [2] it was 87%; with HepG2 it was 0%.

`CNS(=O)(=O)c1ccc(NC(=O)c2cc(-c3cccnc3)nc3ccc(Br)cc23)cc1`: the Inhibition with Plasmodium falciparum [1] was found to be 100%; in the assay with Plasmodium falciparum [2] it was 55%; in the assay on HepG2, 9%.

As to `CN1CCN(Cc2ccc(-c3cc4nccc(Nc5ccc(Oc6ccccc6)cc5)c4cc3Cl)o2)CC1`, the Inhibition is given as 100% in the assay with Plasmodium falciparum [1], 99% with Plasmodium falciparum [2] and 3% in the assay with HepG2.

Regarding `Cn1nc(-c2ccc(NC(=O)Nc3cc(C(F)(F)F)ccc3F)cc2)c2cnc(NCCc3c[nH]cn3)nc21.O=C(O)C(F)(F)F`, the Inhibition amounted to 99% in the assay with Plasmodium falciparum [1], 56% in the assay with Plasmodium falciparum [2] and 15% with HepG2.

As for `Cc1ccc2cc(NC(=O)CCCCCCCON3C(N)=NC(N)=NC34CCCCC4)ccc2n1.O=C(O)C(F)(F)F`, the Inhibition is 98% with Plasmodium falciparum [1], 86% in the assay on Plasmodium falciparum [2] and 6% in the assay with HepG2.

In the case of `Cc1ccc(O)cc1Nc1ccnc2cc(-c3cccc(CNCCS(C)(=O)=O)c3)ccc12`, the values for the Inhibition in the assay with Plasmodium falciparum [1], with Plasmodium falciparum [2] and in the assay on HepG2 were 99%, 100% and 9%, respectively.

`Cc1[nH]c(C)c(-c2ccc(OCc3ccccc3C(F)(F)F)nc2)c(=O)c1Br`: the Inhibition in the assay with Plasmodium falciparum [1] is on record as 98%; with Plasmodium falciparum [2], 97%; in the assay on HepG2, 35%.

As for `CCn1cc2c3c(cc(C(=O)N[C@@H](Cc4ccccc4)[C@H](O)CNCc4cccc(OC)c4)cc31)N(C)S(=O)(=O)CC2`, the results for the Inhibition with Plasmodium falciparum [1], in the assay on Plasmodium falciparum [2] and in the assay with HepG2 were 99%, 97% and 0%, respectively.

As for `c1ccc2[nH]c(Nc3ccc(Nc4nc5ccccc5[nH]4)cc3)nc2c1`, the Inhibition with Plasmodium falciparum [1] was 98%; in the assay with Plasmodium falciparum [2], 27%; in the assay on HepG2 it was 0%.

On to `O=C(N[C@H]1CCN(Cc2ccc(OCCN3CCNCC3)c3ccccc23)C1)c1ccc(Cl)c(Cl)c1.O=C(O)C(F)(F)F`, for which the Inhibition in the assay on Plasmodium falciparum [1] is 100%; in the assay with Plasmodium falciparum [2] it was 99%; in the assay on HepG2 it was 53%.

In the case of `O=C(c1ccccc1F)N(Cc1ccc(Cl)cc1)c1ccccn1`, the Inhibition in the assay on Plasmodium falciparum [1] was determined as 84%; in the assay on Plasmodium falciparum [2], 58%; in the assay on HepG2, 0%.

Take `COc1ccc2nccc([C@@H](O)CN3CCC(NC(=O)c4cccc(C(=O)c5ccccc5)c4)CC3)c2c1`: the Inhibition in the assay on Plasmodium falciparum [1] was 99%; in the assay on Plasmodium falciparum [2], 99%; with HepG2 it was 13%.

As for `O=C(O)C(F)(F)F.c1cc(CN2CCCCC2)cc(-c2ccc(-c3nc4ccccc4[nH]3)cc2)c1`, the Inhibition with Plasmodium falciparum [1] is 100%; in the assay with Plasmodium falciparum [2], 88%; with HepG2, 9%.

Turning to `Cc1c(C)n(C2CCCCC2)c2ncnc(OC3CCN(CC(=O)N4CCCC4)CC3)c12`, the Inhibition with Plasmodium falciparum [1] stood at 95%; with Plasmodium falciparum [2], 59%; with HepG2 it was 31%.

In the case of `O=C(Nc1ccc(Cl)cc1)Nc1ccc(-c2cccc(-c3nc4cc(F)ccc4[nH]3)c2)cc1`, the values for the Inhibition with Plasmodium falciparum [1], with Plasmodium falciparum [2] and with HepG2 were 100%, 96% and 74%, respectively.

As for `COc1ccc2nccc([C@@H](O)CN3CCC(NCc4cc5ccccn5n4)CC3)c2c1.O=C(O)C(=O)O`, the Inhibition in the assay with Plasmodium falciparum [1] is listed as 99%; with Plasmodium falciparum [2] it was 18%; in the assay with HepG2, 7%.

As to `Cc1cc(=O)c(-c2ccc(OCCSc3ccc(C(F)(F)F)cn3)cc2)c(C)[nH]1`, the Inhibition is 97% with Plasmodium falciparum [1], 96% in the assay on Plasmodium falciparum [2] and 2% in the assay on HepG2.

With `Clc1ccc2c(Cl)c(CNCCCNc3nc4ccccc4[nH]3)[nH]c2c1`, the Inhibition with Plasmodium falciparum [1] worked out at 100%; in the assay with Plasmodium falciparum [2] it was 7%; with HepG2 it was 38%.

As to `CC(C)Nc1cc(C(=O)N[C@@H](Cc2ccccc2)[C@H](O)CNCc2cccc(C(F)(F)F)c2)c(F)c(N2CCCCS2(=O)=O)c1.O=CO`, the Inhibition with Plasmodium falciparum [1] came out at 93%; in the assay with Plasmodium falciparum [2], 78%; in the assay with HepG2 it was 0%.

On to `CC(CCc1ccccc1)NCC(O)c1cccc([N+](=O)[O-])c1` (stereo not given), for which the Inhibition came out at 97% in the assay on Plasmodium falciparum [1], 98% with Plasmodium falciparum [2] and 0% with HepG2.

In the case of `CC(=O)c1ccc(N2CCN(C(=O)Nc3ccc(Cl)cc3)CC2)cc1`, the Inhibition is recorded as 97% in the assay on Plasmodium falciparum [1], 0% in the assay on Plasmodium falciparum [2] and 4% with HepG2.

As to `N#Cc1ccc(N[C@@H](CC2CCCCC2)C(=O)NCc2cc(Cl)cc(Cl)c2)c2ccccc12.O=C(O)C(F)(F)F`, the Inhibition is reported as 94% in the assay with Plasmodium falciparum [1], 88% with Plasmodium falciparum [2] and 34% with HepG2.

Consider `COc1ccc(N2C(N)=NC(N)=NC2(C)C)cc1.Cl`, for which the Inhibition in the assay on Plasmodium falciparum [1] came to 94%; in the assay with Plasmodium falciparum [2], 29%; in the assay on HepG2, 0%.

On to `NC(=O)c1cccc(C(=O)Nc2ccc(-c3cccc(-c4nc5cc(F)ccc5[nH]4)c3)cc2)c1`, for which the results for the Inhibition with Plasmodium falciparum [1], in the assay on Plasmodium falciparum [2] and with HepG2 were 94%, 5% and 45%, respectively.

In the case of `O=C(Nc1cccc(-c2cccc(-c3nc4ccccc4[nH]3)c2)c1)c1ccoc1`, the Inhibition in the assay with Plasmodium falciparum [1] worked out at 85%; in the assay on Plasmodium falciparum [2] it was 36%; with HepG2, 19%.

On to `COc1ccc(CC(=O)Nc2ccc(Nc3nc(C)cc(N4CCCC4)n3)cc2)cc1`, for which the Inhibition with Plasmodium falciparum [1] worked out at 100%; with Plasmodium falciparum [2], 65%; in the assay with HepG2 it was 56%.

In the case of `O=C(/C=C/c1c[nH]c2ccccc12)NCCCCCN1CCC(c2c[nH]c3ccccc23)CC1`, the Inhibition worked out at 96% in the assay on Plasmodium falciparum [1], 0% in the assay on Plasmodium falciparum [2] and 20% in the assay with HepG2.

The values above are taken from ChEMBL document CHEMBL1157539, “Thousands of chemical starting points for antimalarial lead identification” (Nature, 2010).
